# Screens as filed in PubChem BioAssay.
# In the library only some 1.6% were active in any assay of this set; here they are far more common.
# PKA-R2B act: activators of PKA-R2B holoenzyme, primary screen, biochemical, fluorescence polarization, Cy5-IP20, human. cAMP-dependent protein kinase catalytic subunit beta (Homo sapiens) + cAMP-dependent …. PKA-R2B holoenzyme dissociation; R2B truncated from residue 108, S112A mutant; 0% DMSO only, 100% 113 µM cGMP. activation, % at 11.4 µM. 340,000 tested, 0.079% active. AID 504700, 2011;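 active means activation above a cutoff set at the mean over all compounds plus 3 SD, cut at about 18% in these data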;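 further: higher means more holoenzyme dissociation and a rise in polarization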
# VLA-4 inh: inhibition in human VLA-4 binding assay, primary screen, VLA-4 allosteric modulator project, MLPCN library, flow cytometry, VLA-4 expressing cells; 330,000 tested, 0.2% active; inhibition, % (about 7 µM as worked out from the volumes in the protocol); Integrin alpha-4 (Homo sapiens), P13612; AID 2557, 2010; ligand binding flow cytometry; in the data active means inhibition above about 50%
# ATG4B inhibitor: ATG4B protease inhibitors, primary screen, biochemical, fluorescence, uHTS; inhibition, % at 8.33 µM; ATG4B cleavage of LC3-PLA2, NBD-HPC fluorescence, 1 h; AID 504462, 2011; 340,000 tested, 0.51% active; in the data active means inhibition above about 40%
# PKA-R1A activ: activators of PKA-R1A holoenzyme, primary screen, biochemical, fluorescence polarization, Cy5-IP20, bovine R1A, mouse PKAc. cAMP-dependent protein kinase type I-alpha regulatory subunit (Bos taurus) + …. PKA-R1A dissociation; scaled: DMSO 0%, 113 µM cGMP 100%. activation, % at 11.4 µM. 340,000 tested, 0.083% active;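 active means percent activation above the mean of all tested compounds plus 3 SD, cut at about 19% in these data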;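 further: higher means more PKAc released from R1A so a rise in polarization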
# NRP1-CendR mod: modulators of CendR peptide binding to NRP-1, primary screen, biochemical, fluorescence polarization, uHTS; Neuropilin-1 (Homo sapiens), O14786; FAM-RPARPAR peptide binding to NRP-1; inhibition, % at 25 µM; 360,000 tested, 0.85% active;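 active means inhibition or corrected inhibition above about 18%, plus a signal ratio from 0.5 to 1.5, limit read from the data, passing the limit was not always enough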
# Target sequence (O14786 whole entry, looked up): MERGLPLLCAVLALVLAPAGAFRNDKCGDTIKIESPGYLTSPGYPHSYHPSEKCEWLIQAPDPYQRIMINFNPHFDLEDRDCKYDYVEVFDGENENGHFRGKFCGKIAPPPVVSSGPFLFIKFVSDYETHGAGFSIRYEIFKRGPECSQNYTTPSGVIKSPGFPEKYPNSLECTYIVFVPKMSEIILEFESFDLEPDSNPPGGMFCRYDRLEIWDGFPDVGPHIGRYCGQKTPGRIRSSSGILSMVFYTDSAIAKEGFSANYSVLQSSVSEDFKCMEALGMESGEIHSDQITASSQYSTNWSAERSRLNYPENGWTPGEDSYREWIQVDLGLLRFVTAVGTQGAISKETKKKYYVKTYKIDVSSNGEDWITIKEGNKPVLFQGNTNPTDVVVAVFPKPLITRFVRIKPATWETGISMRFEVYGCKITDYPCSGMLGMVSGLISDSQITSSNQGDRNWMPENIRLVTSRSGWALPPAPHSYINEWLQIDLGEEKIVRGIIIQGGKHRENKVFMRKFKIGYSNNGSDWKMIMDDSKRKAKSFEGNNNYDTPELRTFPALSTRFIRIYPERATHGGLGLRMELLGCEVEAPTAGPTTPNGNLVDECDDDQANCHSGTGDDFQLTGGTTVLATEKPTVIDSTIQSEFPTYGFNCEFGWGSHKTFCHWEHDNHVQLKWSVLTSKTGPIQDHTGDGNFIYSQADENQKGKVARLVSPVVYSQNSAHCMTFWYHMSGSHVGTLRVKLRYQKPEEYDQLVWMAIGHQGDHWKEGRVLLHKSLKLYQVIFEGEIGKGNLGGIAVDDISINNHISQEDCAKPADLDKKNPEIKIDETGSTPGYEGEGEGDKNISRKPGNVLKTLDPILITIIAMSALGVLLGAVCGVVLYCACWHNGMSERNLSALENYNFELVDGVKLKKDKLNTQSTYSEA
# Numbers without * were called inactive; . = no result shown.
SMILES,PKA-R2B act,VLA-4 inh,ATG4B inhibitor,PKA-R1A activ,NRP1-CendR mod
CCO[C@@H]1OC(C(=O)NCc2ccccc2)=C[C@H](C)[C@H]1CCCO,-1,.,8,3,26*
NC(=O)C1CCN(c2nc(-c3ccccc3F)cs2)CC1,-3,-9,15,6,25*
Cc1onc(-c2ccccc2)c1NC(=O)N(CCC#N)Cc1ccccc1,.,12,0,.,7
COc1cc2c(c(OC)c1OC)-c1c(cc3c(c1OC)OCO3)[C@@H](OC(C)=O)[C@H](C)[C@H](C)C2,-9,25,-20,7,27*
CC(OC(=O)c1ccco1)C(=O)Nc1ccc(Cl)cn1 (stereo not drawn),3,0,-5,3,13
CC1(C(=O)Nc2cccc(C#N)c2)CCN1C(=O)Cc1ccc(-c2ccccc2)cc1 (stereo not drawn),.,.,.,.,-4
COc1cc(OC)c2ccc(=O)oc2c1C(CCN1CCCCC1)c1ccc(N(C)C)cc1 (stereo not drawn),2,6,3,3,18*
COc1ccc(Cl)cc1NC(=O)CCc1nc(-c2ccccc2F)no1,-1,0,-7,-2,46*
CC(c1ccccc1)N1C(=O)C2C3C=CC(C4CC34)C2C1=O (stereo not drawn),4,7,0,-5,11
Cc1ccc(C)c(Cn2ncc3ccccc32)c1,1,-4,25,0,-3
CCCN1Cc2cccc(C(N)=O)c2C1=O,-1,10,-6,4,49*
O=C(c1ccc(NS(=O)(=O)c2ccc(F)cc2)cc1)N1CCC1,-8,5,11,-4,-1
Cc1ccccc1NC(=O)Cn1c(C)nc2ccc(N)cc2c1=O,-2,-7,0,-1,24*
CC(C)(C)c1cc[n+](C2=C([O-])c3ccccc3C(=O)/C2=N\S(=O)(=O)c2cccs2)cc1,.,26,20,.,31*
OCC1OC(n2cnc3c(/C=C(\O)c4ccccc4)ncnc32)C(O)C1O (stereo not drawn),11,.,1,6,22*
CCc1ccc[n+](-c2[nH]c(=O)sc2/C=N/NC([S-])=Nc2ccccc2)c1,5,11,2,-1,95
O=C(C[C@@H]1C/C=C\CC[C@H](Cc2ccc(F)cc2)C(=O)OC[C@@H]2CCCN2C1=O)NCCO,-8,19,4,-5,20*
O=C(NN=C1CCCCCC1)c1ccncc1,-5,-19,-8,-2,-7
O=C(CSc1nc2ccccc2c(=O)n1-c1ccc(F)cc1F)Nc1ccc2c(c1)CCC2,-11,12,16,-1,22*
C/C(=C\c1ccccc1)C(=O)N1CCN(c2cccc(C(F)(F)F)c2)CC1,-14,11,6,0,29*
O=C1C(c2ccccc2)=[N+]([O-])c2ccccc21,7,18,-17,2,30*
CN(Cc1ncc[nH]1)C(=O)CC1C(=O)NCCN1Cc1c(F)cccc1Cl (stereo not drawn),5,1,36,-2,23*
Nc1ccn(CC(=O)NCc2ccccc2)c(=O)n1,-15,0,-2,3,3
COc1ccc(OC)c2sc(N(CCCN(C)C)C(=O)c3ccc(S(=O)(=O)N4CCc5ccccc5C4)cc3)nc12,.,53*,.,.,.
C=CCN1c2ccccc2[C@]23C[C@@H](C(=O)OC)N=C2NC(C(=O)OC)=C(C(=O)OC)[C@H]13,-1,17,-23,-4,33*
